Source: the supplement of paper PMC10849652
About 7,900 targets were measured; listed, in parts, are those with a hit and a random draw of the rest. About 0.6% of all pairs of compound and target were hits.

Key:
Assay in all cases: log2 fold change, soluble protein after heating vs DMSO (PISA); higher = thermal stabilisation; K562 cells, 10 uM, 30 min; active = over 0.2 and 3.5 SD of the protein, either way, in both replicates (recomputed)
[1] = compound: C1=CC=C(C=C1)[C@H](COC2=CC3=C(C=C2)NC(=O)N3)NC(=O)C4=CC=CN(C4=O)CC5=CC(=C(C=C5)F)F
Summary of the method: (§1)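 Quantification of soluble protein used TMTpro 16plex LC-MS/MS, with channel sums equalised. Samples were the supernatant after 21,000xg for 90 min of pooled aliquots from K562 cells (2×10^6 cells/mL) treated with 10 μM compound for 30 min, heated for 3 min over 48°C-58°C, and extracted in PBS with 0.5% NP-40 at 4°C. Values, from duplicates, describe thermal stability against control samples on a log2 fold-change scale.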

[2] = compound: CC1=C(SC2=C1C(=N[C@H](C3=NN=C(N32)C)CC(=O)N)C4=CC=C(C=C4)Cl)C
Summary of the method: as §1

[3] = compound: CC1=C2C(=CC=C1)N=C(N(C2=O)C3=CC=CC=C3C)CN4C=NC5=C(N=CN=C54)N
Summary of the method: as §1

[4] = compound: Cc1sc2c(c1C)C(c1ccc(Cl)cc1)=N[C@@H](CC(=O)OC(C)(C)C)c1nnc(C)n1-2
Summary of the method: as §1

[5] = compound: c1ccc([C@@H]2C[C@H]2NC2CCNCC2)cc1
Summary of the method: as §1

Measured: log2 fold change

PPP2R5C isoform 4 (UniProt Q13362)
inactive: [1] -0.03 | [2] -0.003 | [3] 0.117 | [4] -0.019 | [5] 0.012

PRKAR2B (UniProt P31323)
inactive: [1] -0.065 | [2] -0.012 | [3] -0.06 | [4] -0.024 | [5] 0.007

PHKG2 (UniProt P15735)
inactive: [1] 0.028 | [2] -0.033 | [3] 0.013 | [4] 0.051 | [5] 0.026

PCBP1 (UniProt Q15365)
Chain of UniProt Q15365 (Q15365 whole entry, looked up): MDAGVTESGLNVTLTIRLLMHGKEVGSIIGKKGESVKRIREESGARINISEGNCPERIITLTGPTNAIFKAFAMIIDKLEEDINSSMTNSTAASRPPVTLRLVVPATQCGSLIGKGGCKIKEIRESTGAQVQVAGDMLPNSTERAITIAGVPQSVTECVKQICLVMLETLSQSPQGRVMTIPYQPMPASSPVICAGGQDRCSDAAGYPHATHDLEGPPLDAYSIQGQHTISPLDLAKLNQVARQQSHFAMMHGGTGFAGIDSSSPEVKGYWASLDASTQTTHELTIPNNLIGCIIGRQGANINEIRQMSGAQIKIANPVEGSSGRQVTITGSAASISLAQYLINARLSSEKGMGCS
inactive: [1] -0.045 | [2] 0.047 | [3] 0.048 | [4] -0.03 | [5] 0

PRPF38B (UniProt Q5VTL8)
Chain of UniProt Q5VTL8 (Q5VTL8 whole entry, looked up): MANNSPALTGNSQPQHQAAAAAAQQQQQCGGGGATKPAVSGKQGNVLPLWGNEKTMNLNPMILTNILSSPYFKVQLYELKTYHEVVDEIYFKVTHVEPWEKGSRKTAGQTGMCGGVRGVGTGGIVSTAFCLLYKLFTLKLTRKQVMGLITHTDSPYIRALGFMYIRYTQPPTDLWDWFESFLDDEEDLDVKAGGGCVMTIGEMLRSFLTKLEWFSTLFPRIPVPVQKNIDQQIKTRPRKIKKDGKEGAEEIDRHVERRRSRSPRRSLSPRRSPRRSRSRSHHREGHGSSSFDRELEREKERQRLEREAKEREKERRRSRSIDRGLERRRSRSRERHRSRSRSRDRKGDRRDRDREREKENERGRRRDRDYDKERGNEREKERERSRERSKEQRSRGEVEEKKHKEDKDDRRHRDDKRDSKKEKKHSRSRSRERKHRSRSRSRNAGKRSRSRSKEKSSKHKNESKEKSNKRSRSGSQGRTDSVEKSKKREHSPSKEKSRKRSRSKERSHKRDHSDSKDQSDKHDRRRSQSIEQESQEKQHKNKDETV
inactive: [1] 0.038 | [2] 0.066 | [3] 0.052 | [4] 0.056 | [5] 0.032

PJA2 (UniProt O43164)
inactive: [1] 0.005 | [2] -0.042 | [3] 0.021 | [4] 0.006 | [5] 0.024

PRMT7 (UniProt Q9NVM4)
inactive: [1] -0.051 | [2] 0.015 | [3] 0.056 | [4] 0.009 | [5] -0.027

PHF5A (UniProt Q7RTV0)
inactive: [1] 0.048 | [2] -0.024 | [3] 0.018 | [4] 0.002 | [5] 0.018

PMVK (UniProt Q15126)
Chain of UniProt Q15126 (Q15126 whole entry, looked up): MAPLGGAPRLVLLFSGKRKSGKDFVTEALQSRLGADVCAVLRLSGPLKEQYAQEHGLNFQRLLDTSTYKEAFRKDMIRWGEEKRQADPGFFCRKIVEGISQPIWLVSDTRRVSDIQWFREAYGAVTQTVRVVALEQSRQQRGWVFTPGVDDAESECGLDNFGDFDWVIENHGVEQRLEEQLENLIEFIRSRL
inactive: [1] -0.156 | [2] 0.004 | [3] 0.116 | [4] 0.063 | [5] 0.028

PDSS2 (UniProt Q86YH6)
inactive: [1] -0.066 | [2] 0.052 | [3] 0.085 | [4] 0.005 | [5] 0.094

PTK2B (UniProt Q14289)
inactive: [1] -0.105 | [2] -0.098 | [3] 0.194 | [4] 0 | [5] -0.013

PRMT3 (UniProt O60678)
Chain of UniProt O60678 (O60678 whole entry, looked up): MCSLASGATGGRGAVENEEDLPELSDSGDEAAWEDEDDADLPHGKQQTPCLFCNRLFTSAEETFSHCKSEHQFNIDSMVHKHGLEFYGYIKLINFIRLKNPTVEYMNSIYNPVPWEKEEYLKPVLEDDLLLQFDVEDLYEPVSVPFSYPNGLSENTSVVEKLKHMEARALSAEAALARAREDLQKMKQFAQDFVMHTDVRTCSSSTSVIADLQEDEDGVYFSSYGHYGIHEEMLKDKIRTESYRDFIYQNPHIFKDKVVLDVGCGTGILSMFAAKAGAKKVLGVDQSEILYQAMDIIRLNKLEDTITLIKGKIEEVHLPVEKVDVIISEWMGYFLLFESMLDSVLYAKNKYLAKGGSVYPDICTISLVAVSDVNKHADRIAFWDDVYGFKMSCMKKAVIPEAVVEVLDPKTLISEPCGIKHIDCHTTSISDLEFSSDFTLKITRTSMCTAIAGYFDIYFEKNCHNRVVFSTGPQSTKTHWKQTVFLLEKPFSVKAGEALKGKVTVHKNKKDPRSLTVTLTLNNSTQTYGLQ
inactive: [1] -0.1 | [2] 0.077 | [3] 0.024 | [4] -0.013 | [5] 0.001

PGK2 (UniProt P07205)
inactive: [1] -0.1 | [2] 0.046 | [3] 0.153 | [4] 0.037 | [5] 0.034

POLR2M (UniProt Q6EEV4)
Chain of UniProt Q6EEV4 (Q6EEV4 whole entry, looked up): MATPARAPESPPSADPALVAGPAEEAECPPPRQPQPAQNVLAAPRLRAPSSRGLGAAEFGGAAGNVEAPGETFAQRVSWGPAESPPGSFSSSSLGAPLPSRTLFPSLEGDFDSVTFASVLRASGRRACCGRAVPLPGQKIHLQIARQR
inactive: [1] 0.092 | [2] 0.105 | [3] -0.002 | [4] -0.128 | [5] -0.107

POLD1 (UniProt P28340)
inactive: [1] 0.017 | [2] 0.019 | [3] 0.094 | [4] 0.048 | [5] 0

PIKFYVE (UniProt Q9Y2I7)
inactive: [1] -0.077 | [2] 0.106 | [3] 0.111 | [4] 0.068 | [5] -0.009

PPP2R5E (UniProt Q16537)
inactive: [1] -0.045 | [2] 0.1 | [3] 0.105 | [4] -0.118 | [5] 0.05

POLR2M (UniProt P0CAP2)
inactive: [1] -0.021 | [2] 0.096 | [3] 0.045 | [4] 0.004 | [5] -0.062

PIP4K2C (UniProt Q8TBX8)
inactive: [1] -0.148 | [2] 0.034 | [3] 0.05 | [4] -0.029 | [5] -0.042

PTPN12 (UniProt Q05209)
Chain of UniProt Q05209 (Q05209 whole entry, looked up): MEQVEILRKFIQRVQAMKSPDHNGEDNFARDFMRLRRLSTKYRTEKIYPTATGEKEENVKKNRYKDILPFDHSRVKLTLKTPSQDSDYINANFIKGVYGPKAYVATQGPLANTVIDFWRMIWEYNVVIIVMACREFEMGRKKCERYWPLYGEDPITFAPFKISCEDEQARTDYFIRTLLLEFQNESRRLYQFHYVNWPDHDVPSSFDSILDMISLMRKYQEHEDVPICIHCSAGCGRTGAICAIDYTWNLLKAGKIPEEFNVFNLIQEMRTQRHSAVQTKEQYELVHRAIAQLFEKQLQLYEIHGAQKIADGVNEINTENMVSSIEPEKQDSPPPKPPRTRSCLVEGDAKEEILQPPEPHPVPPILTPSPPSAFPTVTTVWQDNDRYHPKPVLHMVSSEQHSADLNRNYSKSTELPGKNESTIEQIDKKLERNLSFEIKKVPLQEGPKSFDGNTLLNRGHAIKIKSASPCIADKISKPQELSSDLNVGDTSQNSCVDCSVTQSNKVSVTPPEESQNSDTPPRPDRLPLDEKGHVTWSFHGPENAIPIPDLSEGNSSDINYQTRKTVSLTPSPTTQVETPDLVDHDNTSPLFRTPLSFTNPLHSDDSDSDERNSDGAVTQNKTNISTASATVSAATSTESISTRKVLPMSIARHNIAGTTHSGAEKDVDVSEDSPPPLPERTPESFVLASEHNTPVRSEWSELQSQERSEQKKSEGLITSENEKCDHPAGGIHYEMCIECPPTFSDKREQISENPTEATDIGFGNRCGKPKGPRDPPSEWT
inactive: [1] 0.035 | [2] 0.034 | [3] 0.091 | [4] 0.024 | [5] 0.015

PPIL2 (UniProt Q13356)
inactive: [1] -0.028 | [2] 0.041 | [3] 0.098 | [4] -0.019 | [5] -0.011

PPP2R5C isoform 5 (UniProt Q13362)
inactive: [1] -0.039 | [2] 0.001 | [3] 0.084 | [4] -0.067 | [5] -0.029

PRKCB isoform 2 (UniProt P05771)
inactive: [1] -0.034 | [2] 0.028 | [3] 0.053 | [4] 0.027 | [5] -0.008

PDCD4 (UniProt Q53EL6)
inactive: [1] -0.055 | [2] 0.002 | [3] 0.053 | [4] -0.167 | [5] -0.003

PC (UniProt P11498)
Chain of UniProt P11498 (P11498 whole entry, looked up): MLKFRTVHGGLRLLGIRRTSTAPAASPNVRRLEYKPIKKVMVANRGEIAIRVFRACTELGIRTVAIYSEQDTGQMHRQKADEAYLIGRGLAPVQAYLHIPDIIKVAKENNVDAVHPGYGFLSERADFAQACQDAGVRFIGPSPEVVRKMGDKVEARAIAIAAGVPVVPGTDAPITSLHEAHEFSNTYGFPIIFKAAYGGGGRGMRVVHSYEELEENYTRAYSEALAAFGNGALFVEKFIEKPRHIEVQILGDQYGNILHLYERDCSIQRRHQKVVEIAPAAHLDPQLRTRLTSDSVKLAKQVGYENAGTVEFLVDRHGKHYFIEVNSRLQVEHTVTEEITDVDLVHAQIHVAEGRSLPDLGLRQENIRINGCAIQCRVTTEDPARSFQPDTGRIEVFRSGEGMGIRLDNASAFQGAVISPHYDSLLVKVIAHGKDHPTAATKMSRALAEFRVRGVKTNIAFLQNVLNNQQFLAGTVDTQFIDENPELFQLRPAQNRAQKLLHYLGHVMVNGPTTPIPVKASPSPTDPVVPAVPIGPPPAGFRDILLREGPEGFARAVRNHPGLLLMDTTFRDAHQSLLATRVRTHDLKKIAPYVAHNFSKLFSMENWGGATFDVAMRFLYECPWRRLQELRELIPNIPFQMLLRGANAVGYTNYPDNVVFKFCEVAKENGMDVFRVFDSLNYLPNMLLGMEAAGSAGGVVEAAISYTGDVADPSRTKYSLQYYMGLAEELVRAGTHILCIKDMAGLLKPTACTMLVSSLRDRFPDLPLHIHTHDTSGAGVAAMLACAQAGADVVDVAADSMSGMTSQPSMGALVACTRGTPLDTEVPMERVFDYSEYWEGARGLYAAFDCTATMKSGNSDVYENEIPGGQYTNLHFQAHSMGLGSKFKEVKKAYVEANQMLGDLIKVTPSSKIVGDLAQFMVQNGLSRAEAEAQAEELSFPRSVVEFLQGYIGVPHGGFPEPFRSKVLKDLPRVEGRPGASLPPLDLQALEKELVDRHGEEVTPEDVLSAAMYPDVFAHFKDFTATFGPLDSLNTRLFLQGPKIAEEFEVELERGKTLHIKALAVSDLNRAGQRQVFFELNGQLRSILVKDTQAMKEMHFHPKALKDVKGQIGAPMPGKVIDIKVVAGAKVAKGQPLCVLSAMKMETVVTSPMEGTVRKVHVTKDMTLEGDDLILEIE
inactive: [1] -0.012 | [2] 0.031 | [3] 0.111 | [4] 0.025 | [5] -0.021

PRKCE (UniProt Q02156)
inactive: [1] -0.065 | [2] 0.033 | [3] 0.071 | [4] 0.018 | [5] 0

PSMA3 (UniProt P25788)
inactive: [1] 0.051 | [2] -0.062 | [3] -0.022 | [4] -0.036 | [5] -0.029

PCGF2 (UniProt P35227)
inactive: [1] -0.046 | [2] 0.133 | [3] -0.015 | [4] 0.002 | [5] -0.05

PPM1G (UniProt O15355)
inactive: [1] -0.139 | [2] 0.025 | [3] 0.081 | [4] 0.002 | [5] -0.089

PDS5B (UniProt Q9NTI5)
inactive: [1] -0.153 | [2] 0.029 | [3] 0.169 | [4] 0.233 | [5] -0.011

PTP4A1 (UniProt Q93096)
inactive: [1] -0.002 | [2] 0.109 | [3] 0.037 | [4] 0.001 | [5] -0.031

PDS5A (UniProt Q29RF7)
inactive: [1] -0.34 | [2] 0.066 | [3] 0.096 | [4] 0.038 | [5] -0.105

PSMC1 (UniProt P62191)
inactive: [1] 0.047 | [2] -0.09 | [3] -0.002 | [4] 0 | [5] 0

PIR (UniProt O00625)
Chain of UniProt O00625 (O00625 whole entry, looked up): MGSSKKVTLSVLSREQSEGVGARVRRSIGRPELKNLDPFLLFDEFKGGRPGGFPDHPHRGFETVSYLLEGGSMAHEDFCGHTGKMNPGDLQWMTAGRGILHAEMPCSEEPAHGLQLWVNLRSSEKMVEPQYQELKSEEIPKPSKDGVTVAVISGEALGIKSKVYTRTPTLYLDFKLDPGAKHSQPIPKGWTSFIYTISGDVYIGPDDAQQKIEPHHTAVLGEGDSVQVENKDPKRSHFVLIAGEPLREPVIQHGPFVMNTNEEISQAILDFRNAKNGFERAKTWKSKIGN
inactive: [1] 0.016 | [2] 0.064 | [3] 0.027 | [4] -0.029 | [5] 0.002

PCBP2 (UniProt F8VRH0)
inactive: [1] -0.033 | [2] -0.18 | [3] -0.013 | [4] 0.085 | [5] 0.026

PBX2 (UniProt P40425)
inactive: [1] -0.052 | [2] 0.082 | [3] -0.011 | [4] 0.051 | [5] -0.016

PSMC2 (UniProt P35998)
Chain of UniProt P35998 (P35998 whole entry, looked up): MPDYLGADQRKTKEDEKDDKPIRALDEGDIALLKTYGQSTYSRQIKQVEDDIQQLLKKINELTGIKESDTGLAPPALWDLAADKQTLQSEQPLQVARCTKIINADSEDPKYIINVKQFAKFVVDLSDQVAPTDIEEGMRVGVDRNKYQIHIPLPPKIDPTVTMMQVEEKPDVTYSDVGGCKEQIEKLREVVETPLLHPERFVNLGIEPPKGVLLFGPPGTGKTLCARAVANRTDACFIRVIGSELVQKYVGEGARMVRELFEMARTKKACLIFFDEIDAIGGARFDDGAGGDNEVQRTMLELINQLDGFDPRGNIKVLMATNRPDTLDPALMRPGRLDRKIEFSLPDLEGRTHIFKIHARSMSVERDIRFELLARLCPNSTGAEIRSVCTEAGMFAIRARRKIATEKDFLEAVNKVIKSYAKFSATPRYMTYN
inactive: [1] 0.031 | [2] -0.085 | [3] -0.092 | [4] 0.002 | [5] 0.001

PRKAR2A (UniProt P13861)
inactive: [1] 0.044 | [2] 0.046 | [3] 0.054 | [4] 0.018 | [5] -0.003

PUM1 isoform 3 (UniProt Q14671)
inactive: [1] 0.004 | [2] -0.036 | [3] 0.056 | [4] 0.025 | [5] -0.049

PARP1 (UniProt P09874)
inactive: [1] -0.098 | [2] 0.027 | [3] 0.182 | [4] -0.069 | [5] -0.101

PRUNE1 (UniProt Q86TP1)
inactive: [1] -0.025 | [2] -0.002 | [3] 0.023 | [4] 0 | [5] -0.007

PMM1 (UniProt Q92871)
inactive: [1] -0.031 | [2] -0.001 | [3] 0.091 | [4] 0.004 | [5] -0.006

PSMB6 (UniProt P28072)
inactive: [1] 0.023 | [2] -0.057 | [3] -0.015 | [4] 0.019 | [5] 0.081

PTPA (UniProt Q15257)
inactive: [1] -0.013 | [2] 0.021 | [3] 0.005 | [4] -0.041 | [5] -0.003

PRIM1 (UniProt P49642)
Chain of UniProt P49642 (P49642 whole entry, looked up): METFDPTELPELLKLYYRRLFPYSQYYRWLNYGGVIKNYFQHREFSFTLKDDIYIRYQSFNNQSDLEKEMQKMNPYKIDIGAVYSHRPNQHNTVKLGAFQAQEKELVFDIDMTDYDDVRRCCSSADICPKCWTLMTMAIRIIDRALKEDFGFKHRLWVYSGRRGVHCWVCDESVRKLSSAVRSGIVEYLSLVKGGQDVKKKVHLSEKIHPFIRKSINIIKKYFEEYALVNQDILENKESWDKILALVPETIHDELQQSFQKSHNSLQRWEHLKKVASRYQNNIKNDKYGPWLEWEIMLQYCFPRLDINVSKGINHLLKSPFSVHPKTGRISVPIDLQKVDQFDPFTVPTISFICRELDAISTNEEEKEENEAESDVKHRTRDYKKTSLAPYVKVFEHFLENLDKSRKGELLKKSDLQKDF
inactive: [1] -0.149 | [2] -0.033 | [3] 0.053 | [4] 0.033 | [5] 0.01

PEX13 (UniProt Q92968)
inactive: [1] -0.064 | [2] 0.05 | [3] 0.078 | [4] -0.107 | [5] 0.001

PSMD2 (UniProt Q13200)
inactive: [1] 0.026 | [2] -0.097 | [3] -0.059 | [4] 0.008 | [5] 0.016

PTMA (UniProt P06454)
inactive: [1] 0.029 | [2] 0.017 | [3] -0.105 | [4] -0.166 | [5] -0.009

PTTG1 (UniProt O95997)
inactive: [1] -0.005 | [2] 0.003 | [3] 0.014 | [4] 0.004 | [5] 0.011

PELO (UniProt Q9BRX2)
inactive: [1] -0.037 | [2] 0.116 | [3] 0.103 | [4] 0.064 | [5] -0.049

PCNT (UniProt O95613)
inactive: [1] 0.037 | [2] -0.067 | [3] 0.11 | [4] 0.064 | [5] 0.105

QRSL1 (UniProt Q9H0R6)
inactive: [1] -0.01 | [2] 0.142 | [3] 0.147 | [4] 0.05 | [5] 0.041

POLA2 (UniProt Q14181)
inactive: [1] -0.023 | [2] 0.048 | [3] 0.114 | [4] -0.006 | [5] 0.034
